{"source": "PubChem BioAssay (NCATS)", "key": {"[1]": {"biological_target": "Cytochrome P450 2D6 (Homo sapiens) (UniProt P10635)", "sequence (P10635 whole entry, looked up)": "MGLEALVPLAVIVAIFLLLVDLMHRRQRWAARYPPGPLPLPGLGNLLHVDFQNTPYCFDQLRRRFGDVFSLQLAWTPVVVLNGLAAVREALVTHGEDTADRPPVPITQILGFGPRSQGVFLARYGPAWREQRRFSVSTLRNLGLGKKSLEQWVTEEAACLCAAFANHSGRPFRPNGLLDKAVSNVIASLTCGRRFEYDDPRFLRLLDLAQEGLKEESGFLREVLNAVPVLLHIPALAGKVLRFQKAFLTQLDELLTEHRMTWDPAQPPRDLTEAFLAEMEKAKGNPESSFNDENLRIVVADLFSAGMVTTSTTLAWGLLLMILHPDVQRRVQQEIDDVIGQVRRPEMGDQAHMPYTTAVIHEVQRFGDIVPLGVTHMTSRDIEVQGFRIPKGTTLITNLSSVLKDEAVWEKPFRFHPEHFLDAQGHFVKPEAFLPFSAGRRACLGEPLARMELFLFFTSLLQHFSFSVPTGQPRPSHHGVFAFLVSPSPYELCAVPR", "assay": "Cytochrome P450 family 2 subfamily D member 6 (CYP2D6) small molecule antagonists: luciferase biochemical (cell-free) qHTS assay (AID 1645840); further: nearly all actives have a fitted effect of over 55% in size; further: potency means the concentration at half of the fitted maximal effect", "method_in_brief": "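P450-Glo luminescent screen: recombinant CYP2D6 enzyme–proluciferin substrate mix preincubated with compound 10 min at room temperature, then NADPH regeneration added for 1 h at room temperature. Detection reagent added for 20 min; luciferin light read as relative luminescence units.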"}, "[2]": {"biological_target": "Cytochrome P450 3A4 (Homo sapiens) (UniProt P08684)", "sequence (P08684 whole entry, looked up)": "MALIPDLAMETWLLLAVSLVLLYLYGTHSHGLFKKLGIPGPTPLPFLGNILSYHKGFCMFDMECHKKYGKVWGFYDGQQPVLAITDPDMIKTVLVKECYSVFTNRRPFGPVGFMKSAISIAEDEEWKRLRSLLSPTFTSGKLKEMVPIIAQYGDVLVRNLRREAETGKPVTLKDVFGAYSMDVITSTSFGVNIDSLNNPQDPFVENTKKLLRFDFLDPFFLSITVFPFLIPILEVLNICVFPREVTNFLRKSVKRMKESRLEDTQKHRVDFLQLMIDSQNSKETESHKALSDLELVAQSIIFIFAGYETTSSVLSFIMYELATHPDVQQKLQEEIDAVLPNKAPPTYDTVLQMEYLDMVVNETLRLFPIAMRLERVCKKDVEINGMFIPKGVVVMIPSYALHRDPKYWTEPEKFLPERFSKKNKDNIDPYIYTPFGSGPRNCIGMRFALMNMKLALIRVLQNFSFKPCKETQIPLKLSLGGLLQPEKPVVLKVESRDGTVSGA", "assay": "Cytochrome P450 family 3 subfamily A member 4 (CYP3A4) small molecule antagonists: luciferase qHTS assay (AID 1645841); further: nearly all actives have a fitted effect of over 45% in size", "method_in_brief": "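P450-Glo CYP3A4 enzyme with proluciferin substrate was preincubated with DMSO-dissolved compounds for 10 min at room temperature. NADPH regeneration solution started a 1 h reaction. Detection reagent stopped it, and luminescence was read after 20 min.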"}, "[3]": {"assay": "Primary qHTS for inhibitors of nuclear receptor binding SET domain protein 2 (NSD2) in an RCH-ACV wild type WT cells (2C) (AID 1645877; active means well fitted curve in the direction sought with a large enough effect; an effect the other way counts as inactive or inconclusive; further: potency means the concentration at half of the fitted maximal effect; nearly all actives have a fitted effect of over 70% in size)"}, "[4]": {"biological_target": "Cytochrome P450 2C9 (Homo sapiens) (UniProt P11712)", "sequence (P11712 whole entry, looked up)": "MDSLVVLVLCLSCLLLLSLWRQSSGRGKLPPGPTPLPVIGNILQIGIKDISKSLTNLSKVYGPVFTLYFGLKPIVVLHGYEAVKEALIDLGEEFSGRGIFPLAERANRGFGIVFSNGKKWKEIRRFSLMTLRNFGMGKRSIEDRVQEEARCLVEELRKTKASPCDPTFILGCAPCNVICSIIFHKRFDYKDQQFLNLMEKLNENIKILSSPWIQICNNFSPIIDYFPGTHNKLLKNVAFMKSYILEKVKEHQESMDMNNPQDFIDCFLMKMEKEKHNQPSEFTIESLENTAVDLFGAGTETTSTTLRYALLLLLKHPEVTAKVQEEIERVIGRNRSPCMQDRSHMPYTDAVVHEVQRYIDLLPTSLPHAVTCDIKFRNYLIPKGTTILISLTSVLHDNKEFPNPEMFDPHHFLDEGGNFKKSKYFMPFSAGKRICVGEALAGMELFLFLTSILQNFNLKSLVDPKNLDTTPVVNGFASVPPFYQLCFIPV", "assay": "Cytochrome P450 family 2 subfamily C member 9 (CYP2C9) small molecule antagonists: luciferase biochemical (cell-free) qHTS assay (AID 1645842); further: nearly all actives have a fitted effect of over 55% in size; further: potency means the concentration at half of the fitted maximal effect", "method_in_brief": "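Luminescence, after 20 min with luciferin detection reagent, reflected CYP2C9 turnover during a 1 h NADPH-driven reaction at 37C. Enzyme-substrate mix contained 0.4% bovine serum albumin and was preincubated with compound 10 min at room temperature.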"}, "[5]": {"assay": "Primary qHTS for inhibitors of nuclear receptor binding SET domain protein 2 (NSD2) in an isogenic RCH-ACV NSD2 p.E1099K mutant (9B) (AID 1645876; active means well fitted curve in the direction sought with a large enough effect; an effect the other way counts as inactive or inconclusive; further: potency means the concentration at half of the fitted maximal effect; nearly all actives have a fitted effect of over 70% in size)"}}, "note": "Records with an inconclusive call do not appear. The source made the active and inactive calls. Unless noted, the call rests on the fitted dose curve; in most records, active means well fitted curve in the direction sought with a large enough effect in the repeat runs; inconclusive means weak or mixed curves; inactive means no such curve, though single readings can be large; an effect the other way counts as inactive or inconclusive."}
{"smiles": "O=C(Nc1ccccc1Br)NC1CCN(c2ccc(C(F)(F)F)cn2)C1", "note": "(stereo unspecified)", "values": [{"measurement": "Potency", "setting": "[1]", "result": "10.7 µM (active)"}]}
{"smiles": "Nc1nc(OCc2cc(Br)cs2)c2[nH]cnc2n1", "values": [{"measurement": "Potency", "setting": "[1]", "result": "6.74 µM (active)"}]}
{"smiles": "C=CC(=O)N1CC(N2CCN(C(=O)CNc3cc(C4CC4)c(Cl)cc3O)CC2)C1", "values": [{"measurement": "Potency", "setting": "[1]", "result": "inactive"}]}
{"smiles": "COc1ccc(Sc2ccc(NC(=O)c3ccccc3Cl)cc2C#N)cc1", "values": [{"measurement": "Potency", "setting": "[1]", "result": "inactive"}]}
{"smiles": "Cc1cc(F)ccc1-c1nc(NCCN=C(N)NC#N)nc2c1ccc(=O)n2-c1c(F)cccc1F", "values": [{"measurement": "Potency", "setting": "[1]", "result": "19 µM (active)"}]}
{"smiles": "CC1(NC(=O)c2ccc(C#Cc3cccc(F)c3)cn2)COC1", "values": [{"measurement": "Potency", "setting": "[1]", "result": "inactive"}]}
{"smiles": "CCCn1ncc(CN2CCCC(C(=O)c3cccc(OC(C)C)c3)C2)c1C", "note": "(stereo unspecified)", "values": [{"measurement": "Potency", "setting": "[1]", "result": "0.338 µM (active)"}]}
{"smiles": "Nc1nc(O)c(C2=C3C(=Nc4ccccc43)C(=O)NCC2)[nH]1", "values": [{"measurement": "Potency", "setting": "[1]", "result": "inactive"}, {"measurement": "Potency", "setting": "[2]", "result": "inactive"}, {"measurement": "Potency", "setting": "[3]", "result": "16.3 µM (active)"}]}
{"smiles": "O=C(NCCCN1CCC2(CC1)OCc1ccccc12)[C@H]1CCCN1Cc1ccccc1", "values": [{"measurement": "Potency", "setting": "[1]", "result": "2.13 µM (active)"}, {"measurement": "Potency", "setting": "[4]", "result": "inactive"}]}
{"smiles": "CNCCCC1(c2ccccc2)OC(C)(C)c2ccccc21", "note": "(stereo unspecified)", "values": [{"measurement": "Potency", "setting": "[1]", "result": "6.74 µM (active)"}, {"measurement": "Potency", "setting": "[4]", "result": "inactive"}]}
{"smiles": "CC(C)Nc1nc(Nc2ccccc2)nc(-c2ccccc2)n1", "values": [{"measurement": "Potency", "setting": "[1]", "result": "inactive"}, {"measurement": "Potency", "setting": "[4]", "result": "7.56 µM (active)"}]}
{"smiles": "O=C(C(Cc1cccc(C(F)(F)F)c1)NS(=O)(=O)c1cc(F)c2c(c1)CCNC2)N1CCCC1", "note": "(stereo unspecified)", "values": [{"measurement": "Potency", "setting": "[1]", "result": "13.5 µM (active)"}, {"measurement": "Potency", "setting": "[4]", "result": "12 µM (active)"}]}
{"smiles": "CCC(=O)O", "values": [{"measurement": "Potency", "setting": "[1]", "result": "inactive"}, {"measurement": "Potency", "setting": "[4]", "result": "inactive"}]}
{"smiles": "CCC(=O)Oc1ccc2c(c1)CC[C@@H]1[C@@H]2CC[C@]2(C)[C@@H](OC(=O)CC)CC[C@@H]12", "values": [{"measurement": "Potency", "setting": "[1]", "result": "inactive"}, {"measurement": "Potency", "setting": "[4]", "result": "15.1 µM (active)"}]}
{"smiles": "O=C1Nc2nc(-c3c(O)cccc3OCC3CC3)cc([C@@H]3CCCNC3)c2CO1", "values": [{"measurement": "Potency", "setting": "[1]", "result": "19 µM (active)"}, {"measurement": "Potency", "setting": "[2]", "result": "inactive"}, {"measurement": "Potency", "setting": "[5]", "result": "5.78 µM (active)"}, {"measurement": "Potency", "setting": "[3]", "result": "5.15 µM (active)"}]}
